PubChem BioAssay (NCI)
About 83,000 compounds went through this panel and 20% of them were active in at least one assay; those are over-represented in the sample as a whole.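 Plates (96-well) were seeded with cells, treated with compound at one concentration, and incubated for 48 hours before percent growth was determined.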 Active and inactive are the calls of the source. Rule for the calls: active = growth percent below 10; inactive = the rest.

Test system: CAKI-1 renal
Test: NCI-60 one-dose screen, 48 h (100 = growth as untreated, 0 = no growth, -100 = all killed)
Settings: 10 µM unless noted

SMILES | growth
O=S(=O)(NCCCNc1nccc(-c2[nH]c(-c3ccccc3)nc2-c2ccc(F)c(O)c2)n1)c1cccc(F)c1 | 95.5% (inactive)
Cn1cc(-c2cc3ncnc(Nc4ccc(NC(=O)Nc5cc(C(C)(C)C)on5)cc4)c3s2)cn1 | 14.5% (inactive)
Cn1ncc2c(C(=O)c3ccc(F)cc3)nc(C(C)(C)C)nc21 | 89.5% (inactive)
N#Cc1c(-c2cccs2)cc(-c2cnccn2)nc1SCC(=O)N/N=C/c1ccc(Cl)cc1 | 90.8% (inactive)
O=C(/C=C/c1cc(Cl)ccc1Cl)Nc1ncc(Cc2ccc(Cl)cc2)s1 | 2.37% (active)
CNC(=O)c1cc(N2CCc3cc(NC(=O)Nc4ccc(N5CCN(C)CC5)c(C(F)(F)F)c4)ccc32)ccn1 | 79.9% (inactive)
CCc1cc(O)ccc1Nc1cc(-c2ccc(-n3cccn3)cc2)[nH]n1 | 44.8% (inactive)
COc1ccc2[nH]cc(-c3nc(N)nnc3-c3cn(C)c4ccc(Br)cc34)c2c1 | 29.1% (inactive)
CCCCCCCCCCCC(=O)NC(C)(C)C(=O)N1CCCC1C(=O)NC(C)(C)C(=O)NC(C)(C)C(=O)N1CCCC1C(=O)NC(C)(C)C(=O)NC(C)(C)C(=O)N1CCCC1C(=O)NC(C)C(=O)NCCC(=O)NC(C)C(=O)NC(C)(C)C(=O)NC(C)(C)C(=O)NC(C)(C)C(=O)NCCC(=O)NC(C)(C)C(=O)NC(C)(C)C(=O)NC(C)(C)C(=O)NC(C)C(=O)NCCC(=O)O (stereo not given) | -94.2% (active)
CCCc1[nH]c(-c2cc(N)ccc2Cl)c2c1C(=O)CCCC2 | 76.3% (inactive)
CC1=C(C)C(=O)C(Nc2ccc(C)cc2)=C(Br)C1=O | 106% (inactive)
O=S(=O)(Oc1ccc(-c2cn3ccsc3n2)cc1)c1cccc(C(F)(F)F)c1 | 89.9% (inactive)
C#CCOc1cccc(/C(N)=N/C(N)=N/c2nc3ccccc3s2)c1 | 73.5% (inactive)
CCOC(=O)c1c(NC(=O)c2ccc(C(F)(F)F)cc2)sc2c(CN3CCN(C)CC3)c(O)ccc12 | -66% (active)
Cc1ccc(NC(=O)Nc2nc3ccc([N+](=O)[O-])cc3s2)cc1 | -23.2% (active)
CCOC(=O)c1c(NCC(=O)Nc2cccc([N+](=O)[O-])c2)sc(C(C)=O)c1C | -30.8% (active)
O=C(CCCCCCNC(=O)C(O)(O)C(F)(F)F)Nc1ccc(Br)cc1 | -13.9% (active)
Cc1ccccc1N1CCN(C2=C(Cl)C(=O)c3ncccc3C2=O)CC1 | 25.4% (inactive)
O=C1[C@@H]2Cc3c([nH]c4ccccc34)[C@H](c3ccc(Br)cc3)N2C(=O)CN1C1CCN(Cc2c(Cl)cccc2Cl)CC1 | 67.6% (inactive)
Cc1ccc(CSC2=C(Cl)CN(c3ccc(Cl)cc3)C2=O)cc1 | 94.5% (inactive)

SMILES | growth
COC(=O)CCCNCCCn1ccc2cc(NCc3cccc(-c4ccccc4)c3C)ccc21 | 48.4% (inactive)
C#CCOc1ccccc1/C=N/Nc1nc(-c2ccc(Cl)cc2)cs1 | 92% (inactive)
CC(=O)c1c([Si](C)(C)C)c2cc(C#N)ccn2c1C(=O)c1ccc(Br)cc1 | 52% (inactive)
O=C(COc1ccc(/C=C2\C(=O)Nc3ccc(F)cc32)cc1)Nc1ccccc1 | 82.4% (inactive)
COc1ccc(CC(C)=C(c2ccc(OCCN3CCCC3)cc2)c2ccc(OCCN3CCCC3)cc2)cc1 | -89.1% (active)
O=C(CSc1nc2ccccc2c(=O)n1-c1ccc(S(=O)(=O)Nc2ccc(Cl)nn2)cc1)Nc1ccc(S(=O)(=O)Nc2ccc(Cl)nn2)cc1 | 91.9% (inactive)
C=C(C)[C@@H]1CC[C@]2(COP(=O)(OCC)OCC)CC[C@]3(C)[C@H](CC[C@@H]4[C@@]5(C)CC[C@H](OP(=O)(OCC)OCC)C(C)(C)[C@@H]5CC[C@]43C)[C@@H]12 | 35.2% (inactive)
COC(=O)c1cccc(NC2=C(Cl)C(=O)C(C)=C(C)C2=O)c1 | 94.2% (inactive)
Cn1cc(-c2nc(N)nnc2-c2c[nH]c3ccc(Br)cc23)c2cc(F)ccc21 | 67.8% (inactive)
O=C(O)c1ccc(-n2c(=O)n(-c3cccc(C(F)(F)F)c3)c(=O)c3cc(-c4ccc(F)cc4F)ccc32)cc1 | -6.76% (active)
O=C1[C@H]2Cc3c([nH]c4ccccc34)[C@H](c3ccc(Br)cc3)N2C(=O)CN1C1CCN(CC2CCCCC2)CC1 | 52.8% (inactive)
C#Cc1nc(/C=C/CCCCCCC(=O)NO)cs1 | -11.4% (active)
C#CCN(C)CCCOc1ccc(NC(=O)CCCCCCCCC(=O)NO)cc1Cl | 78.6% (inactive)
NC(=O)c1ncn2c(=O)n(CCF)nnc12 | 34% (inactive)
Cc1csc(/N=C(N)/N=C(\N)c2cccc(C#N)c2)n1 | 53.9% (inactive)
C=C(C)[C@@H]1CC[C@]2(COCCCNCCCN)CC[C@]3(C)[C@H](CC[C@@H]4[C@@]5(C)CC[C@H](O)C(C)(C)[C@@H]5CC[C@]43C)[C@@H]12 | -85.6% (active)
O=C(/C=C/c1cccc(F)c1)c1cccc(OCCCOc2cccc(C(=O)/C=C/c3cccc(F)c3)c2)c1 | 90.4% (inactive)
Cc1ccc(C(=O)CSc2nc3ccccc3c(=O)n2C)cc1 | 72.7% (inactive)
Cc1ccc2c(n1)C(=O)C(Cl)=C(Nc1ccc(C#N)cc1)C2=O | 76.5% (inactive)
CC(C)(O)c1cncc(-c2ccc3ncc(C#N)c(N4CCc5cc(F)c(Cl)cc54)c3c2)c1 | 0.608% (active)
